Values joined by “and” are separate entries in the source; they are usually repeats but may differ in a detail not shown here. Equal entries are not always repeated. About 79,000 compounds went through this panel and 15% of them were active in at least one assay; those are over-represented in the sample as a whole. Active and inactive are the calls of the source. No stated cut-off is given here; in the data, active means growth inhibition above about 70%; inactive means the rest.
Legend:
[1] = NCI Yeast Anticancer Drug Screen. Data for the rad50 strain (AID 155);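 further: 0% = growth of vehicle-only cultures of the same strain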; settings: S. cerevisiae rad50 strain growth inhibition, stronger effect = higher value; at 50.0 µM unless noted
How it was run: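 DNA repair mutant yeast, compound exposure, growth read-out; inhibition is taken relative to vehicle.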

[2] = NCI Yeast Anticancer Drug Screen. Data for the mec2-1 strain (AID 157); settings: S. cerevisiae mec2-1 strain, stronger effect = higher value; at 50.0 µM unless noted
How it was run: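 Using mec2-1 yeast: add compound, measure growth, express inhibition versus vehicle-treated cultures.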

[3] = NCI Yeast Anticancer Drug Screen. Data for the sgs1 mgt1 strain (AID 161);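 further: 0% = growth of cultures given vehicle only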; settings: S. cerevisiae sgs1 mgt1 strain, stronger effect = higher value; at 50.0 µM unless noted
How it was run: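 Percent growth inhibition was derived by comparing compound-exposed mutant yeast with vehicle-exposed cultures. The strain carries alterations in DNA damage repair.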

[4] = NCI Yeast Anticancer Drug Screen. Data for the cln2 rad14 strain (AID 165);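 further: 0% = growth equal to vehicle treated cultures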; settings: S. cerevisiae cln2 rad14 strain, stronger effect = higher value; at 50.0 µM unless noted
How it was run: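 Yeast strain cln2 rad14, bearing defects in cell cycle control and DNA repair, serves as the test system; values reflect growth inhibition compared with vehicle.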

[5] = NCI Yeast Anticancer Drug Screen. Data for the bub3 strain (AID 167); settings: S. cerevisiae bub3 mutant strain, stronger effect = higher value; at 50.0 µM unless noted
How it was run: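 In this screen, a yeast mutant lacking normal mitotic checkpoint function is challenged with compound. Relative growth versus vehicle gives the inhibition value.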

[6] = NCI Yeast Anticancer Drug Screen. Data for the mlh1 rad18 strain (AID 175); settings: S. cerevisiae mlh1 rad18 strain growth inhibition, stronger effect = higher value; at 50.0 µM unless noted
How it was run: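 Steps: expose repair-defective yeast to compound; measure growth; express inhibition against vehicle-treated controls.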

Measured: growth inhibition

CN1N=C(c2ccncc2)OC1c1cccc(F)c1 (stereo not given)
inactive: [1] -58% | [2] -45.4% | [3] -25.6% | [4] 6.5% | [5] 4.9% | [6] -16%

CCc1c(C)[nH]c2ccc([N+](=O)[O-])cc12
inactive: [1] 18.2% | [2] 3.25% | [3] 6.7% | [4] 19.9% | [5] 23.2% | [6] 26.4%

CC1([N+](=O)[O-])COC(Cc2ccccc2)OC1 (stereo not given)
inactive: [1] -7.7% | [2] -4% | [3] -16.9% | [4] -17.3% | [5] -18% | [6] -5%

O=C1CSC(c2cccc([N+](=O)[O-])c2)N1c1nncs1 (stereo not given)
inactive: [1] 8.55% | [2] 11.7% | [3] 6.8% | [4] 5.15% | [5] 3.4% | [6] 5.5%

Cn1c2ccc(Cl)cc2c2ccc3c(c21)C(=O)C=CC3=O
inactive: [1] -21.9% | [2] -33% | [3] -18.3% | [4] 14.2% | [5] -25.2% | [6] -8.05%

CCOC(=O)N/N=C/c1ccccc1C
inactive: [1] -9.05% | [2] -3.15% | [3] -6.9% | [4] 25.2% | [5] -3.5% | [6] -15.4%

C=C1C[C@@H](O)C[C@@]2(C)C[C@@H]3OC(=O)C(=C)[C@@H]3C[C@H]12
inactive: [1] -5.9% | [2] -3% | [3] 16.2% | [4] 14.2% | [5] -16.6% | [6] 19.9%

CCCCCOC(=O)c1ccc(C(C)C)cc1
inactive: [1] 10.2% | [2] -6.2% | [3] 5.15% | [4] 8.5% | [5] 0.6% | [6] 5.1%

NNC(=O)CCn1[nH]c(=O)c(Cl)c(Cl)c1=O
inactive: [1] 13.9% | [2] 11.8% | [3] 19.9% | [4] 12.9% | [5] 16.9% | [6] 11.4%

C/C(CC(=O)Nc1ccc(Cc2ccc(Br)cc2)cc1)=N/Nc1ccc([N+](=O)[O-])cc1[N+](=O)[O-]
inactive: [1] 25.1% | [2] 12.6% | [3] 31.3% | [4] 16.5% | [5] 4.1% | [6] 24.7%

COC1=NS(=O)(=O)C2CCCCCCC2O1 (stereo not given)
inactive: [1] 11.1% | [2] -2.85% | [3] 1.15% | [4] -74.2% | [5] 10.6% | [6] -7.4%

CCN(CC)CCN=c1nc(/C=C\C=C\NN(C)C(=S)SC)c(C)nn1C
inactive: [1] -49.7% | [2] -7.95% | [3] -15% | [4] -12.3% | [5] -1.05% | [6] -12.8%

O=C1CN(c2ccccc2)C(=O)CN1NCNN1CC(=O)N(c2ccccc2)CC1=O
inactive: [1] -27.4% | [2] 2.1% | [3] -1.5% | [4] 4.35% | [5] -10% | [6] -5%

CC(=O)Oc1cc(S(=O)(=O)Nc2n[nH]c(N)n2)c(S)cc1Cl
inactive: [1] -22.8% | [2] -18.3% | [3] -1.2% | [4] 11.7% | [5] -9.55% | [6] 8.45%

NC1=C(O)C(=O)C(c2ccc3c(c2)OCO3)O1 (stereo not given)
inactive: [1] -17.6% | [2] -5% | [3] -19.9% | [4] -30.2% | [5] 24.8% | [6] -5.2%

CCOC(=O)N(C)C1(c2ccccc2)CCN(CCCC(=O)c2ccc(F)cc2)CC1
inactive: [1] 23% | [2] -34.9% | [3] 7.55% | [4] -26.6% | [5] -7% | [6] -17.2%

COC1=C2C[C@H](C)C[C@H](OC)[C@H](O)[C@@H](C)/C=C(\C)[C@H](OC(N)=O)[C@H](OC)/C=C\C=C(/C)C(=O)NC(=C(/C=N/N3CCN(C)CC3)C1=O)C2=O
inactive: [1] 7.15% | [2] 0.05% | [3] -7.8% | [4] -8.75% | [5] 2.75% | [6] 18.8%

CN1CNC(=O)NC1
inactive: [1] -37% and 10.6% | [2] -25.8% and -10.5% | [3] -12.3% and 9.8% | [4] 4.05% and 8.2% | [5] -23.1% and -11.1% | [6] -16.1% and 23.9%

COC(=O)C1=CO[C@@H](OC2OC(CO)C(O)C(O)C2O)[C@H]2[C@@H]1C=C[C@@]21C=C([C@H](C)OC(=O)/C=C/c2ccc(OC3OC(CO)C(O)C(O)C3O)cc2)C(=O)O1 (stereo not given in full)
inactive: [1] -18.4% | [2] -18.6% | [3] -20.1% | [4] -6.15% | [5] 2.65% | [6] -20.1%

N=C(N)SCCCCCSC(=N)N
inactive: [1] 4.05% | [2] -12.2% | [3] -4.9% | [4] -3.15% | [5] -6.35% | [6] 12.8%

NC1=NC(=O)/C(=C/c2ccccc2[N+](=O)[O-])C(N)=N1
inactive: [1] -26.9% | [2] -0.05% | [3] 10.8% | [4] 4.8% | [5] -5.6% | [6] 24.1%

Cc1ncc([N+](=O)[O-])n1CC(O)Cn1cnc([N+](=O)[O-])n1 (stereo not given)
inactive: [1] -19% | [2] -6.5% | [3] -1.75% | [4] -4.2% | [5] -4.35% | [6] -31.4%

CC(O)CNc1nc(N)[nH]c(=O)c1[N+](=O)[O-] (stereo not given)
inactive: [1] 4.45% | [2] 2.35% | [3] 1.45% | [4] -41.5% | [5] -9.95% | [6] -1.6%

COc1ccc(C(=O)N2N=C(C)C(C)(C)C2(C)O)cc1 (stereo not given)
inactive: [1] -7.05% | [2] -23.1% | [3] -23.6% | [4] 2.5% | [5] -29.8% | [6] -1.95%

C[N+](C)(C)CC(O)C[N+](C)(C)C
inactive: [1] 12.1% | [2] 6.15% | [3] 3.6% | [4] -42.1% | [5] -3.5% | [6] 22.7%

Oc1ccccc1/C=N\N=C\NN/C=N/N=C/c1ccccc1O
inactive: [1] -8.1% | [2] -0.75% | [3] -4% | [4] 13.8% | [5] 6.4% | [6] 5.55%

Cc1ccc(NP(=O)(Nc2ccc(C)cc2)c2ccc([N+](=O)[O-])cc2)cc1
active: [1] 93.2% | [2] 94.2% | [3] 92.7% | [4] 92.1% | [5] 85.3% | [6] 95.6%

CC1CCC2COC(=O)CCC2(C)C1C (stereo not given)
inactive: [1] 5.95% | [2] 0.7% | [3] -9.75% | [4] -40.9% | [5] -17.4% | [6] -22.9%

COc1cc(C(=O)N(C)C)cc(OC)c1OC
inactive: [1] -1.25% | [2] 2.65% | [3] -6.6% | [4] 2.25% | [5] -4% | [6] 5.5%

C=CC[N+]1(CCOC(=O)C(c2ccccc2)C2C=CCC2)CCCC1 (stereo not given)
inactive: [1] -17.1% | [2] 1.35% | [3] -6.9% | [4] -13.8% | [5] -13.9% | [6] -22.4%

CC(=O)Oc1ccc(Cc2ccccc2)cc1
inactive: [1] 47% | [2] 33.5% | [3] 48.2% | [4] -49.2% | [5] 32.9% | [6] 49.1%

N/N=C1\CC2C3CC4(OCCO4)C4C3CC2C14 (stereo not given)
inactive: [1] 1.6% | [2] -4.7% | [3] 1.75% | [4] 6.55% | [5] -7.6% | [6] 0.15%

CCN(CC)CCNc1ccc2ncn3c4cc(=O)ccc4c(O)c1c23
inactive: [1] -2.3% | [2] -31.5% | [3] -46.4% | [4] 7.9% | [5] -7.85% | [6] 4.3%

CS(C)=C(C(=O)c1ccccc1)/C(=C/C(=O)c1ccccc1)c1ccccc1
inactive: [1] 21.5% | [2] 26.2% | [3] 65% | [4] 36% | [5] 43.6%
active: [6] 79%

O=S(=O)(Nc1cccc(O)c1)c1ccccc1
inactive: [1] 6% | [2] -12.1% | [3] 6.8% | [4] 14.7% | [5] 3% | [6] 13.2%

CC(C)c1cccc(C(C)C)c1NC(=O)C(=O)Cc1nc2ccc([N+](=O)[O-])cc2[nH]c1=O
inactive: [1] 26.6% | [2] 19.6% | [3] 34.6% | [4] 25.3% | [5] 24.6% | [6] 40.8%

O/N=C(Sc1ccccn1)/C(=N/O)Sc1ccccn1
inactive: [1] -7.25% | [2] 0% | [3] -2.9% | [4] -3.05% | [5] 4.7% | [6] 4.9%

COc1c2c(c(OC)c3c(=O)cc(C/C(=N/NC(=O)C[n+]4ccccc4)C(=O)Nc4cc(C)ccc4C)oc13)OCO2
inactive: [1] -13.4% | [2] -6.65% | [3] -18.1% | [4] 5.6% | [5] -3.15% | [6] -0.3%

CC1=N/C(=C\c2cccc([N+](=O)[O-])c2)C(=O)O1
inactive: [1] -6.9% | [2] -30.8% | [3] 5.1% | [4] 3.35% | [5] -10.7% | [6] 13.5%

COC1CCC(/C=C(\C#N)C2CCC(C)CC2)CC1 (stereo not given)
inactive: [1] 18.3% | [2] 22.1% | [3] 43.9% | [4] 12.1% | [5] 30.2% | [6] 30.6%

Reference: PubChem BioAssay (NCI)
